Experimental data published in PubChem BioAssay (NCATS).
Several values for one entry are separate records, joined by “and”; a condition that tells them apart may be missing. Equal values may be shown once. Results filed as inconclusive are left out. Where a call stands in place of a potency, no number is given. Activity calls are given as the source filed them. The call rests on the fitted dose curve; in most records, active means well fitted curve in the direction sought with a large enough effect; inconclusive means small, poorly fitted or top-dose-only effect, or another doubt; inactive means no such curve, though single readings can be large; an effect the other way counts as inactive or inconclusive.
Further: nearly all actives have a fitted effect of over 70% in size.
Potency means the concentration at half of the fitted maximal effect.

Assay: Primary qHTS for inhibitors of nuclear receptor binding SET domain protein 2 (NSD2) in an isogenic RCH-ACV NSD2 p.E1099K mutant (9B) (AID 1645876)
Settings: RCH-ACV NSD2 E1099K (9B) viability, CellTiter-Glo, 72 h; series mostly up to 44.9 µM
With NCCNC(=O)c1ccc(Cl)cn1 the Potency was “inactive”. With NC(=O)n1c(O)c(C(=O)c2cccs2)c2cc(Cl)ccc21 the Potency was “inactive”. With CCN(CC)CCOc1ccc2c(c1)C(=O)c1cc(OCCN(CC)CC)ccc1-2 the Potency was 9.44 µM (active). For CCCCCCCCCCCCCC[N+](C)(C)Cc1ccccc1, the Potency was 0.335 µM (active). In the case of CC[C@]12CCCN3CCc4c(n(c5ccccc45)C(=O)C1)[C@@H]32, the Potency is reported as 8.41 µM (active) and 8.17 µM (active). In the case of NS(=O)(=O)c1cc2c(cc1Cl)NC(CC1CCCC1)NS2(=O)=O (stereo not given), the Potency is reported as “inactive”. With CCCCCN=C(N)N/N=C/c1c[nH]c2ccc(OC)cc12 the Potency was 7.5 µM (active). For O=C(O)C(Cc1cc(I)c(O)c(I)c1)c1ccccc1 (stereo not given), the Potency was “inactive”. With CC(C)(C)NC[C@H](O)COc1cccc2c1CCCC2=O the Potency was “inactive”. In the case of O=C(CN1CCN(Cc2ccc3c(c2)OCO3)CC1)N1c2ccccc2Sc2ccccc21, the Potency is reported as “inactive”. In the case of CCOc1ccc(NC(C)=O)cc1, the Potency is reported as “inactive”. With C[N+]1(CC2COC(c3ccccc3)(C3CCCCC3)O2)CCCCC1 (stereo not given) the Potency was 21.1 µM (active). With CCOC(=O)[C@H](CCc1ccccc1)N[C@@H](C)C(=O)N1[C@H](C(=O)O)C[C@@H]2CCC[C@@H]21 the Potency was “inactive”. In the case of Cl/C(=C\n1cncn1)c1ccc(Cl)cc1Cl, the Potency is reported as “inactive”. For N/C(=N\N=C\c1ccc(Cl)cc1)N/N=C/c1ccc(Cl)cc1, the Potency was “inactive”. For C[C@@]12C(=O)OC(=O)[C@]1(C)C1CCC2O1, the Potency was 2.99 µM (active). With CCN(CC)CCOc1ccccc1C(=O)CCc1ccccc1 the Potency was “inactive”. In the case of O=C1C(O)=C(O)C(=O)C(O)=C1O, the Potency is reported as “inactive”. For C=C1c2cccc(O)c2C(O)=C2C(=O)[C@]3(O)C(O)=C(C(N)=O)C(=O)[C@@H](N(C)C)[C@@H]3[C@@H](O)[C@H]12, the Potency was “inactive”. With C[C@@H](O)[C@H]1C(=O)N2C(C(=O)O)=C(S[C@@H]3CN[C@H](CNS(N)(=O)=O)C3)[C@H](C)[C@H]12 the Potency was “inactive”. In the case of Oc1c(Cl)cc(Cl)c(Cl)c1Cc1c(O)c(Cl)cc(Cl)c1Cl, the Potency is reported as 5.96 µM (active). In the case of CC(C)[C@@H]1CC[C@@H](C)CC1=O, the Potency is reported as “inactive”.

Assay: Primary qHTS for inhibitors of nuclear receptor binding SET domain protein 2 (NSD2) in an RCH-ACV wild type WT cells (2C) (AID 1645877)
Settings: RCH-ACV (leukaemia line) NSD2 WT (2C) viability, CellTiter-Glo, 72 h; series mostly up to 44.9 µM
For CCO[C@@H]1O[C@H](C(COCc2ccccc2)OCc2ccccc2)[C@H](OCc2ccccc2)[C@H]1O (stereo not given in full), the Potency was 21.1 µM (active). For O=C(N/N=C/c1ccc([N+](=O)[O-])o1)c1ccc(O)cc1, the Potency was 8.41 µM (active). For OC[C@H]1O[C@@H]2O[C@H]3[C@H](O)[C@@H](O)[C@@H](O[C@H]4[C@H](O)[C@@H](O)[C@@H](O[C@H]5[C@H](O)[C@@H](O)[C@@H](O[C@H]6[C@H](O)[C@@H](O)[C@@H](O[C@H]7[C@H](O)[C@@H](O)[C@@H](O[C@H]8[C@H](O)[C@@H](O)[C@@H](O[C@H]1[C@H](O)[C@H]2O)O[C@@H]8CO)O[C@@H]7CO)O[C@@H]6CO)O[C@@H]5CO)O[C@@H]4CO)O[C@@H]3CO, the Potency was “inactive”. With CCCCCCCCCCCCCCC[C@H](O)[C@@H](N)CO the Potency was 5.96 µM (active). For CC[C@H](c1ccc(O)cc1)[C@@H](CC)c1ccc(O)cc1, the Potency was 8.41 µM (active). In the case of NC(=O)n1c(O)c(C(=O)c2cccs2)c2cc(Cl)ccc21, the Potency is reported as “inactive”. In the case of CCN(CC)CCOc1ccc2c(c1)C(=O)c1cc(OCCN(CC)CC)ccc1-2, the Potency is reported as 9.44 µM (active). In the case of CCCCCCCCCCCCCC[N+](C)(C)Cc1ccccc1, the Potency is reported as 0.237 µM (active). In the case of CC[C@]12CCCN3CCc4c(n(c5ccccc45)C(=O)C1)[C@@H]32, the Potency is reported as 5.96 µM (active). For NS(=O)(=O)c1cc2c(cc1Cl)NC(CC1CCCC1)NS2(=O)=O (stereo not given), the Potency was “inactive”. With CC(C)(C)NC[C@H](O)COc1cccc2c1CCCC2=O the Potency was “inactive”. With C[N+]1(CC2COC(c3ccccc3)(C3CCCCC3)O2)CCCCC1 (stereo not given) the Potency was 21.1 µM (active). With CCOC(=O)[C@H](CCc1ccccc1)N[C@@H](C)C(=O)N1[C@H](C(=O)O)C[C@@H]2CCC[C@@H]21 the Potency was “inactive”. For N/C(=N\N=C\c1ccc(Cl)cc1)N/N=C/c1ccc(Cl)cc1, the Potency was “inactive”. With C[C@@]12C(=O)OC(=O)[C@]1(C)C1CCC2O1 the Potency was 2.66 µM (active). For O=C1C(O)=C(O)C(=O)C(O)=C1O, the Potency was “inactive”. In the case of Oc1c(Cl)cc(Cl)c(Cl)c1Cc1c(O)c(Cl)cc(Cl)c1Cl, the Potency is reported as 5.96 µM (active). For CC(C)[C@@H]1CC[C@@H](C)CC1=O, the Potency was “inactive”.
